# Values joined by “and” are separate entries in the source; they are usually repeats but may differ in a detail not shown here. Identical values can stand only once. About 83,000 compounds went through this panel and 20% of them were active in at least one assay; those are over-represented in the sample as a whole.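 For each line, cells grew in 96-well plates with the test compound present at a single concentration for 48 hours.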 Active and inactive are the calls of the source. Rule for the calls: active = growth percent below 10; inactive = the rest.
# Tested on: HOP-92 NSCLC
# Assay: NCI-60 one-dose screen, 48 h (100 = growth as untreated, 0 = no growth, -100 = all killed)
# Settings: 10 µM unless noted
row,Compound,growth
1,CC(=O)Nc1cccc2c1CCCC2,96.5% (inactive) and 80.8% (inactive)
2,Clc1ccc(SSc2ccc(Cl)cc2)cc1,76% (inactive) and 74.2% (inactive)
3,Cc1nnc(NC/C=C/c2ccccc2)s1,91.3% (inactive) and 91.5% (inactive)
4,Cc1cccc(/C=C\C(=O)c2ccccc2)c1,81.3% (inactive)
5,COC(=O)[C@H]1CCCN1C(=O)C1CCCN1C(=O)[C@@H](Cc1ccccc1)NC(=S)Nc1cc(C(F)(F)F)cc(C(F)(F)F)c1 (some centres not stated),111% (inactive) and 84.9% (inactive)
6,CNc1cc(-c2cccc(OC(F)(F)F)c2)nc2ccc(N3CCCC3)cc12,-31.9% (active) and 13% (inactive) and 28.5% (inactive)
7,O=[N+]([O-])c1ccc(-n2[nH]nnc2=S)cc1,102% (inactive)
8,O=[N+]([O-])c1ccc(Oc2ccccc2)cc1,48.8% (inactive) and 77.1% (inactive)
9,CC(C(=O)O)n1cc(C#N)c(=O)[nH]c1=O (configuration not stated),93.2% (inactive) and 98.4% (inactive)
10,CNC(=O)c1cc(Oc2ccc(NC(=O)Nc3ccc(Cl)c(C(F)(F)F)c3)cc2)ccn1,-22.9% (active) and -30.7% (active)
11,COc1ccc(/C(C#N)=C/c2ccccn2)cc1,99.8% (inactive)
12,Nc1n[nH]c(=S)n1-c1ccc(Cl)cc1,85.9% (inactive)
13,CCOC(=O)C(C(=O)OCC)C(c1ccccc1)N1CCN(c2ccccc2)CC1 (configuration not stated),98.1% (inactive) and 86.6% (inactive)
14,OCCN1CCN(CCO)CC1,102% (inactive) and 85% (inactive) and 95.2% (inactive)
15,CC1=C(/C=C/C(C)=C/C=C/C(C)=C/C=N/NC(=S)NC(=S)N/N=C/C=C(C)/C=C/C=C(C)/C=C/C2=C(C)CCCC2(C)C)C(C)(C)CCC1,-0.81% (active) and -9.45% (active)
16,NC(=O)NO,101% (inactive) and 60.6% (inactive)
17,CN(Cc1ccccc1)Cc1ccccc1,91.8% (inactive)
18,O=C(Cc1cccc2ccccc12)N/N=C/c1ccc2c(c1)CCC2,92.9% (inactive)

row,Compound,growth
1,O=C(CN1CCN(c2cc3c(cc2F)c(=O)c(C(=O)O)cn3C2CC2)CC1)Nc1ccc(Cl)cc1,78.9% (inactive) and 87.2% (inactive)
2,CCN(CC)CCC(CNc1c2ccc([N+](=O)[O-])cc2nc2cc(OC)c(OC)cc12)c1ccccc1 (configuration not stated),-42.2% (active)
3,CN(C)c1ccc2nc3ccc(N)cc3[n+](-c3ccccc3)c2c1,-3.42% (active) and 38.1% (inactive)
4,O=C(/C=C/c1ccccn1)c1ccccc1O,75.5% (inactive) and 34.2% (inactive)
5,CCCCCN(CCCCC)CC(O)c1cc2c(c3ccccc13)CCCC2 (configuration not stated),-14.4% (active)
6,O=C(Nc1ccc(Br)cc1)c1cc(Br)ccc1O,-23% (active) and -12% (active)
7,Clc1ccc(NC(Nc2ccc(Cl)cc2)C(Cl)(Cl)Cl)cc1,105% (inactive)
8,NC(=S)N/N=C(\c1ccc(Br)cc1)C1CC1,83.2% (inactive) and 92.7% (inactive)
9,CC[N+](CC)(CC(=O)Nc1c(C)cccc1C)Cc1ccccc1,112% (inactive) and 90.7% (inactive)
10,NS(=O)(=O)c1cc2c(cc1Cl)NC(C(Cl)Cl)NS2(=O)=O (configuration not stated),96.3% (inactive)
11,CC(=O)c1ccccc1O,83.7% (inactive) and 103% (inactive)
12,Cc1n[nH]c(=O)n(/N=C\c2c[nH]c3ccccc23)c1=O,84.2% (inactive)
13,COc1cc2c(c(OC)c1OC)-c1ccc(OC)c(=O)cc1[C@@H](NC(C)=O)CC2,57.9% (inactive) and 14% (inactive) and 2.37% (active)
14,O[C@H](c1cc(C(F)(F)F)nc2c(C(F)(F)F)cccc12)[C@@H]1CCCCN1,9.97% (active) and -8.33% (active)
15,COc1cc2nc(N3CCN(C(=O)C4COc5ccccc5O4)CC3)nc(N)c2cc1OC (configuration not stated),148% (inactive) and 106% (inactive) and 124% (inactive)
16,COc1ccc(-c2cn[nH]c2-c2cc(OC)c(OC)c(OC)c2)cc1N,53.9% (inactive) and 22.5% (inactive)
17,CC1CCCC(=O)O1 (configuration not stated),91.8% (inactive)
18,CCNC(=O)Nc1ccc(-c2nc3c(c(N4CCOC[C@@H]4C)n2)CCN(C2COC2)C3)cc1,-6.36% (active) and -16.3% (active)

# Tested on: NCI-H522 lung
# Assay: as above
# Settings: 10 µM unless noted
row,Compound,growth
1,CC(=O)Nc1cccc2c1CCCC2,68.7% (inactive) and 75.3% (inactive)
2,Clc1ccc(SSc2ccc(Cl)cc2)cc1,87.9% (inactive) and 81.8% (inactive)
3,Cc1nnc(NC/C=C/c2ccccc2)s1,112% (inactive)
4,Cc1cccc(/C=C\C(=O)c2ccccc2)c1,95.3% (inactive)
5,COC(=O)[C@H]1CCCN1C(=O)C1CCCN1C(=O)[C@@H](Cc1ccccc1)NC(=S)Nc1cc(C(F)(F)F)cc(C(F)(F)F)c1 (some centres not stated),98.6% (inactive) and 78.1% (inactive)
6,CNc1cc(-c2cccc(OC(F)(F)F)c2)nc2ccc(N3CCCC3)cc12,32.2% (inactive) and -63.9% (active) and -35.6% (active)
7,O=[N+]([O-])c1ccc(-n2[nH]nnc2=S)cc1,91.3% (inactive)
8,O=[N+]([O-])c1ccc(Oc2ccccc2)cc1,108% (inactive) and 103% (inactive)
9,CC(C(=O)O)n1cc(C#N)c(=O)[nH]c1=O (configuration not stated),98.8% (inactive) and 93.9% (inactive)
10,CNC(=O)c1cc(Oc2ccc(NC(=O)Nc3ccc(Cl)c(C(F)(F)F)c3)cc2)ccn1,-18.5% (active) and -38.9% (active)
11,COc1ccc(/C(C#N)=C/c2ccccn2)cc1,98.1% (inactive) and 103% (inactive)
12,Nc1n[nH]c(=S)n1-c1ccc(Cl)cc1,97.2% (inactive)
13,CCOC(=O)C(C(=O)OCC)C(c1ccccc1)N1CCN(c2ccccc2)CC1 (configuration not stated),89.7% (inactive) and 88% (inactive)
14,OCCN1CCN(CCO)CC1,98.6% (inactive) and 87.9% (inactive) and 108% (inactive)
15,CC1=C(/C=C/C(C)=C/C=C/C(C)=C/C=N/NC(=S)NC(=S)N/N=C/C=C(C)/C=C/C=C(C)/C=C/C2=C(C)CCCC2(C)C)C(C)(C)CCC1,-84.1% (active) and -88.9% (active)
16,NC(=O)NO,98.7% (inactive) and 82.7% (inactive)
17,CN(Cc1ccccc1)Cc1ccccc1,97.3% (inactive)
18,O=C(Cc1cccc2ccccc12)N/N=C/c1ccc2c(c1)CCC2,23.5% (inactive)

row,Compound,growth
1,O=C(CN1CCN(c2cc3c(cc2F)c(=O)c(C(=O)O)cn3C2CC2)CC1)Nc1ccc(Cl)cc1,-13.7% (active) and 83.5% (inactive)
2,CCN(CC)CCC(CNc1c2ccc([N+](=O)[O-])cc2nc2cc(OC)c(OC)cc12)c1ccccc1 (configuration not stated),-45% (active) and -79.4% (active)
3,CN(C)c1ccc2nc3ccc(N)cc3[n+](-c3ccccc3)c2c1,14.1% (inactive)
4,O=C(/C=C/c1ccccn1)c1ccccc1O,67.8% (inactive) and 28.4% (inactive)
5,CCCCCN(CCCCC)CC(O)c1cc2c(c3ccccc13)CCCC2 (configuration not stated),53% (inactive) and 50.1% (inactive)
6,O=C(Nc1ccc(Br)cc1)c1cc(Br)ccc1O,-13.8% (active) and 2.52% (active)
7,Clc1ccc(NC(Nc2ccc(Cl)cc2)C(Cl)(Cl)Cl)cc1,71.2% (inactive) and 72.1% (inactive)
8,NC(=S)N/N=C(\c1ccc(Br)cc1)C1CC1,98.9% (inactive)
9,CC[N+](CC)(CC(=O)Nc1c(C)cccc1C)Cc1ccccc1,92% (inactive)
10,NS(=O)(=O)c1cc2c(cc1Cl)NC(C(Cl)Cl)NS2(=O)=O (configuration not stated),96.7% (inactive) and 104% (inactive)
11,CC(=O)c1ccccc1O,108% (inactive) and 88.4% (inactive) and 111% (inactive)
12,Cc1n[nH]c(=O)n(/N=C\c2c[nH]c3ccccc23)c1=O,94.1% (inactive)
13,COc1cc2c(c(OC)c1OC)-c1ccc(OC)c(=O)cc1[C@@H](NC(C)=O)CC2,15.4% (inactive) and -6.78% (active) and -64.2% (active)
14,O[C@H](c1cc(C(F)(F)F)nc2c(C(F)(F)F)cccc12)[C@@H]1CCCCN1,58.4% (inactive) and 22.8% (inactive)
15,COc1cc2nc(N3CCN(C(=O)C4COc5ccccc5O4)CC3)nc(N)c2cc1OC (configuration not stated),82.6% (inactive) and 84.1% (inactive)
16,COc1ccc(-c2cn[nH]c2-c2cc(OC)c(OC)c(OC)c2)cc1N,0.102% (active) and 3.18% (active)
17,CC1CCCC(=O)O1 (configuration not stated),86.3% (inactive) and 104% (inactive)
18,CCNC(=O)Nc1ccc(-c2nc3c(c(N4CCOC[C@@H]4C)n2)CCN(C2COC2)C3)cc1,24.1% (inactive) and 6.99% (active)

# From PubChem BioAssay (NCI)
